Assay outcomes from PubChem BioAssay.
Pf Dd2 inh = P. falciparum Dd2 growth inhibition | hit rate 2.3% among 94,000 | SYBR Green, 72 h; active compounds read low | activity change, % at 10 µM | AID 1159554; in the data active means activity change below about -80%; inconclusive means no clear call, values can overlap the other calls
T cruzi growth-1 = blocks T. cruzi growth in NIH3T3 culture | T. cruzi beta-gal in NIH3T3, GalScreen luminescence, 90 h | inhibition, % at 8.34 µM | hit rate 5.9% among 77,000;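 active means mean inhibition above about 93%, with at least 55% of replicates each passing it, limit read from the data, passing the limit was not always enough; inconclusive means only one of those two conditions holds; inactive means neither condition holds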
C diff growth = blocks growth of Clostridium difficile; Clostridium difficile clinical isolate growth, OD600, 24 h; active compounds read low; growth activity, negative = inhibition, % at 16 µg/mL (by protocol); hit rate 0.25% among 86,000;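 active means mean growth activity at or below -80% and every replicate also at or below -80%; inconclusive means mean at or below -80% but some replicate above -80%; inactive means mean growth activity above -80%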;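 further: 0% = DMSO wells and -100% = levofloxacin 16 µg/mL wells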
T cruzi growth-2 = blocks T. cruzi growth in NIH3T3 host cells; shares compounds with T cruzi growth-1; T. cruzi beta-gal in NIH3T3, GalScreen luminescence, 90 h; inhibition, % at 8.35 µM; hit rate 72% among 5,600; AID 651739;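 active means mean replicate inhibition above about 95% and at least 55% of replicates individually reaching it, limit read from the data; inconclusive means only one of the two criteria is met; inactive means neither criterion is met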
T cruzi growth-3 = blocks T. cruzi growth in NIH3T3 host cells; shares compounds with T cruzi growth-1; T. cruzi beta-gal in NIH3T3, GalScreen luminescence, 90 h; inhibition, % at 2.09 µM; hit rate 21% among 5,600; AID 651740;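 active means mean inhibition above about 95%, with at least 55% of replicates also reaching it, limit read from the data; inconclusive means meets just one of the two conditions; inactive means meets neither condition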;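 further: plate controls were neutral control median for no effect and positive control median for full effect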
3T3 cytotox = kills mouse NIH/3T3 fibroblasts | NIH/3T3 viability, CellTiter-Glo ATP luminescence, 90 h | cytotoxicity (signal decrease), % at 8.35 µM | shares compounds with T cruzi growth-1 | hit rate 14% among 5,600;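 active means mean signal decrease across replicates above about 35% based on untreated-well scatter, with enough replicates individually passing, limit read from the data; inconclusive means no rule stated though some were filed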;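 further: 0% = median of neutral control wells and 100% = median of positive control wells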
NIH3T3 tox 2 = NIH/3T3 (mouse) viability loss; shares compounds with T cruzi growth-1; hit rate 56% among 5,600; NIH/3T3 viability, CellTiter-Glo ATP luminescence, 90 h; inhibition, % at 24.9 µM; AID 651744;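 active means mean loss of cell viability signal at or above a set limit, and enough replicates individually reaching it; inconclusive means meets only the mean limit or only the replicate share; inactive means meets neither condition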;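 further: 0% = median of neutral control wells and 100% = median of positive control wells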
An asterisk follows results filed as active; ? = inconclusive; . = no result shown. This is a sample that favours compounds with a hit; in the whole collection about 6.8% have one here.

SMILES | Pf Dd2 inh | T cruzi growth-1 | C diff growth | T cruzi growth-2 | T cruzi growth-3 | 3T3 cytotox | NIH3T3 tox 2
CNC[C@@H]1Oc2ccc(NS(=O)(=O)c3ccc(C)cc3)cc2C(=O)N([C@H](C)CO)C[C@@H]1C | 9.0 | . | 4.0 | . | . | . | .
C[C@H]1CN([C@@H](C)CO)S(=O)(=O)c2ccc(C#CC(C)(C)O)cc2O[C@@H]1CN(C)C(=O)CN(C)C | 51.5 | 27.7 | -5.0 | . | . | . | .
C[C@@H]1CN([C@@H](C)CO)S(=O)(=O)c2ccc(C#CCC3CCCC3)cc2O[C@@H]1CN(C)C(=O)c1ccccn1 | -60.0 | 76.8 | -0.7 | . | . | . | .
C[C@@H]1CN([C@@H](C)CO)C(=O)c2cc(NC(=O)NC3CCCCC3)ccc2O[C@@H](C)CCCCO[C@H]1CN(C)Cc1ccncc1 | 27.4 | 16.2 | 0.5 | . | . | . | .
O=C(C1CCCC1)N1CC2(C1)[C@@H](c1ccccc1)[C@@H](CO)N2Cc1cncnc1 | 24.5 | . | 5.4 | . | . | . | .
C[C@H](CO)N1C[C@H](C)[C@@H](CN(C)C(=O)Nc2ccc3c(c2)OCO3)Oc2cc(C#Cc3ccncc3)ccc2S1(=O)=O | -55.8 | 81.9 | 2.3 | . | . | . | .
CNC[C@H]1Oc2cc(C#CC3CCCC3)ccc2S(=O)(=O)N([C@@H](C)CO)C[C@@H]1C | -48.3 | -55.8 | 0.7 | . | . | . | .
CO[C@H]1CN(C)C(=O)c2ccc(NS(=O)(=O)c3ccc(C)cc3)cc2OC[C@H](C)NC[C@H]1C | 18.0 | 52.7 | -1.6 | . | . | . | .
C[C@@H]1CN([C@H](C)CO)C(=O)c2cc(NS(C)(=O)=O)ccc2O[C@@H](C)CCCCO[C@H]1CN(C)Cc1ccc(C(F)(F)F)cc1 | -33.6 | 115.7* | 10.3 | 107.5* | 107.9* | 0.9 | 98.0*
COc1ccc2c3c([nH]c2c1)[C@H](CO)N(C(=O)CC1CC1)CC31CCN(C(=O)CC2CC2)CC1 | -45.0 | . | -6.2 | . | . | . | .
O=S(=O)(Cc1ccccc1)N1CCCCN2[C@H](C1)[C@@H](c1ccc(-c3ccccc3)cc1)[C@@H]2CO | -18.3 | 114.5* | -10.3 | 100.7* | 89.3 | 21.8 | 96.3*
CN1c2ccc(Br)cc2[C@H]2[C@H](CCN2C(=O)C2CC2)[C@H]1CO | 2.1 | 104.4* | -0.4 | 81.4 | 28.8 | 17.6 | -0.5
C[C@H](CO)N1C[C@H](C)[C@@H](CN(C)S(=O)(=O)c2cccs2)OCCCC[C@H](C)Oc2ccc(NC(=O)Nc3ccc(C(F)(F)F)cc3)cc2C1=O | -45.5 | 96.9* | -11.1 | 102.0* | 117.0* | 33.2 | 26.2*
COc1ccc(NC(=O)N(C)C[C@@H]2Oc3ccc(NC(=O)Cc4ccccc4)cc3C(=O)N([C@@H](C)CO)C[C@@H]2C)cc1 | -6.8 | 7.8 | -3.0 | . | . | . | .
C[C@@H]1CN([C@@H](C)CO)C(=O)Cc2cc(NS(=O)(=O)c3ccc(F)cc3)ccc2O[C@@H]1CN(C)Cc1ccc(-c2ccccc2)cc1 | 11.9 | 55.0 | . | . | . | . | .
O=C(C1CC1)N1CC[C@@H]2[C@H](CO)Nc3ccc(C#Cc4ccc(F)cc4)cc3[C@@H]21 | -37.3 | 64.5 | -19.2 | . | . | . | .
CCC(=O)NC[C@@H]1[C@@H](c2ccc(C3=CCCC3)cc2)[C@@H](CO)N1C(C)=O | 9.3 | 26.5 | 0.3 | . | . | . | .
C/C=C/c1ccc2c(c1)O[C@H](CN(C)C(=O)c1ccncc1)[C@@H](C)CN([C@H](C)CO)S2(=O)=O | 4.2 | 60.6 | 1.8 | . | . | . | .
COc1ccc(CN(C)C[C@H]2OCCCC[C@@H](C)Oc3ccc(NC(=O)Nc4ccc5c(c4)OCO5)cc3C(=O)N([C@@H](C)CO)C[C@H]2C)cc1 | -71.0 | 88.3 | . | . | . | . | .
COCC(=O)N1CCC2(CC1)CN(C(=O)c1ccccn1)[C@@H](CO)c1c2c2ccc(OC)cc2n1C | 28.5 | . | 1.5 | . | . | . | .
CCCN1[C@@H]2c3ccc(-c4ccccc4)c(=O)n3C[C@H]1[C@H](CO)[C@H]2C(=O)NCCCN1CCOCC1 | 7.2 | 62.8 | -4.9 | . | . | . | .
CN(C)C(=O)c1ccc(-c2ccc3c(c2)[C@@H]2[C@@H](CCN2C(=O)C2CC2)[C@@H](CO)N3C)cc1 | -13.3 | 84.5 | -8.3 | . | . | . | .
CCCC#Cc1ccc2c(c1)O[C@H](CN(C)Cc1ccc3c(c1)OCO3)[C@H](C)CN([C@@H](C)CO)S2(=O)=O | -79.1 | 128.1* | 15.3 | ? | 112.3* | 29.3 | 104.4*
COc1ccc(NC(=O)N(C)C[C@@H]2OCCCC[C@@H](C)Oc3ccc(NC(=O)CCC(F)(F)F)cc3C(=O)N([C@H](C)CO)C[C@@H]2C)cc1 | 1.8 | 32.3 | -1.2 | . | . | . | .
CCCNC(=O)N(C)C[C@H]1Oc2cc(C#CCN(C)C)ccc2S(=O)(=O)N([C@H](C)CO)C[C@H]1C | 7.6 | 53.6 | -6.9 | . | . | . | .
SMILES | Pf Dd2 inh | T cruzi growth-1 | C diff growth | T cruzi growth-2 | T cruzi growth-3 | 3T3 cytotox | NIH3T3 tox 2
C[C@H]1CCCCO[C@@H](CN(C)Cc2ccncc2)[C@@H](C)CN([C@@H](C)CO)C(=O)c2cc(NC(=O)Nc3ccc(C(F)(F)F)cc3)ccc2O1 | -63.1 | 101.0* | -6.8 | 97.4* | 114.5* | -5.9 | 70.4*
C[C@@H]1CN([C@@H](C)CO)C(=O)c2cc(NS(=O)(=O)c3cccs3)ccc2O[C@@H](C)CCCCO[C@@H]1CN(C)Cc1ccc(C(F)(F)F)cc1 | -66.6 | ? | -0.1 | 101.9* | 118.1* | -24.1 | 63.4*
Cc1ccc(S(=O)(=O)N(C)C[C@H]2Oc3ccc(NS(=O)(=O)c4cccs4)cc3C(=O)N([C@H](C)CO)C[C@@H]2C)cc1 | -17.7 | 9.7 | -4.4 | . | . | . | .
C[C@@H]1CN([C@H](C)CO)C(=O)c2cccc(NS(=O)(=O)c3ccc(Cl)cc3)c2O[C@H]1CN(C)C(=O)Nc1ccc(C(F)(F)F)cc1 | 0.5 | -53.6 | 12.2 | . | . | . | .
N#Cc1cccc(-c2ccc(C3[C@@H]4CN(C(=O)C5CCCC5)C[C@H]3N4)cc2)c1 (stereo partly specified) | -69.4 | . | 12.9 | . | . | . | .
Cc1ccc(S(=O)(=O)N(C)C[C@@H]2Oc3cc(C#Cc4ccncc4)ccc3S(=O)(=O)N([C@H](C)CO)C[C@@H]2C)cc1 | -70.1 | 62.4 | 1.3 | . | . | . | .
O=C(Nc1cccc(F)c1)N[C@@H]1CC[C@H](CCNS(=O)(=O)c2cccc(Cl)c2)O[C@H]1CO | -88.4* | 114.7* | . | -26.6 | -10.1 | -20.3 | -7.9
COc1ccc(S(=O)(=O)Nc2ccc3c(c2)C(=O)N([C@@H](C)CO)C[C@@H](C)[C@H](CN(C)Cc2ccc(Cl)c(Cl)c2)O3)cc1 | -21.8 | 120.9* | 10.0 | 95.8* | 67.8 | 39.9* | 105.2*
COc1ccccc1CNC(=O)C[C@@H]1C[C@@H]2c3cc(NC(=O)NC4CCCC4)ccc3O[C@@H]2[C@@H](CO)O1 | -7.5 | 111.3* | 2.0 | 84.9 | 1.4 | -20.9 | -1.0
O=C(Nc1cccc(F)c1)N1C[C@@H]2N[C@H](C1)C2c1ccc(-c2cccnc2)cc1 (stereo partly specified) | -51.1 | . | 10.5 | . | . | . | .
O=C(C1CC1)N1CC[C@@H]2[C@H](CO)Nc3ccc(-c4cccc(F)c4)cc3[C@@H]21 | -8.6 | 115.8* | -15.5 | 104.0* | 70.5 | 15.8 | 10.3
